Source: PubChem BioAssay AID1028 (SRMLSC, 2008)
Potency and affinity values are given separately.

Molecular target: diphosphomevalonate decarboxylase (Streptococcus pneumoniae D39) (UniProt Q9FD53)
Assay: S. pneumoniae DPM-DC inhibition retest, confirmation, biochemical, cuvette format, coupled NADH fluorescence (AID 1028)
Conditions: purified DPM-DC, rate, at 50 µM, active compounds read high;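 active = enzyme inhibitor confirmed by dose series, half-maximal inhibitory concentration at most 40 µM; inactive = the rest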

inhibition, inactive:
COc1ccccc1-c1nc2cc(N)ccc2o1 14.5%
Cc1ccccc1-c1nc2cc(N)ccc2o1 6.79%
Cc1ccc(C)c(-c2nc3cc(N)ccc3o2)c1 0.87%
COc1ccc(-c2nc3ccccc3o2)cc1 6.86%
COc1ccc2oc(-c3ccc(F)cc3)nc2c1 1.68%
Cc1ccc(C)c(-c2nc3cc([N+](=O)[O-])ccc3o2)c1 1.75%
Clc1cccc(-c2nc3ccccc3o2)c1 1.68%
O=C(NC1CC1)c1ccccc1-n1sc2ccccc2c1=O 8%
O=C(c1ccccc1-n1sc2ccccc2c1=O)N1CCCC1 16.1%
Cc1ccc(C)c(-c2nc3cccc(N)c3o2)c1 -0.39%
CCCN(CCC)C(=O)c1ccccc1-n1sc2ccccc2c1=O 14.3%
COc1ccc2nc(-c3ccccc3C)oc2c1 4.59%
Nc1ccc2oc(-c3ccc(F)cc3)nc2c1 13.4%
COc1ccc2oc(-c3ccc(C)cc3)nc2c1 -3.06%
Cc1ccc(-c2nc3ccccc3o2)cc1F 9.15%
Nc1ccc2oc(-c3cccc(F)c3)nc2c1 10.4%
COc1ccc2oc(-c3ccc(N)cc3)nc2c1 7.74%
O=C(c1ccccc1-n1sc2ccccc2c1=O)N1CCCCC1 16.1%
COc1ccc(OC)c(-c2nc3cc(OC)ccc3o2)c1 2.12%
Cc1cccc(-c2nc3ccccc3o2)c1 5.31%
COc1ccc2oc(-c3cc(C)ccc3C)nc2c1 2.66%
COc1ccc2nc(-c3cc(C)ccc3C)oc2c1 1.13%
Cc1ccccc1-c1nc2cccc(N)c2o1 -2.22%
COc1ccc2nc(-c3ccncc3)oc2c1 4.83%
